Assay results as given in PubChem BioAssay (NCATS).
Where “and” joins values, the source holds several entries; their conditions need not be identical. Identical values can stand only once. Results filed as inconclusive are left out. A number with no mark means an inactive call. Calls of active or inactive are those of the source. The call rests on the fitted dose curve; in most records, active means well fitted curve in the direction sought with a large enough effect; inconclusive means small, poorly fitted or top-dose-only effect, or another doubt; inactive means no such curve, though single readings can be large; an effect the other way counts as inactive or inconclusive.

Columns and labels:
[1] = biological target: Cellular tumor antigen p53 (Homo sapiens) (UniProt P04637); experiment: Primary qHTS for small molecule compounds that upregulate eGFP-tagged delta133p53alpha (in N-terminal) cells. (AID 2060322); conditions: NCI-H358 eGFP-delta133p53alpha fluorescence, 24 h; activation: hits give high values; further: nearly all actives have a fitted effect of over 75% in size; further: potency means the concentration at half of the fitted maximal effect;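 on activation: series mostly up to about 56 µM; 0% = DMSO vehicle and 100% = reference activator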
Outline: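 NCI-H358 cells pre-induced 24 h with 10 ng/ml doxycycline to express N-terminal eGFP-delta133p53alpha, then dosed 24 h at 37C without doxycycline; fixed, Hoechst-stained, GFP intensity by laser scanning cytometry, normalized to DMSO (0%) and 57.5 uM 5-azacytidine (100%).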

[2] = biological target: Aldehyde dehydrogenase, mitochondrial (Homo sapiens) (UniProt P05091); experiment: qHTS for Inhibitors of the Aldehyde Dehydrogenase Family (ALDH2) Primary screen (AID 2061308);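 further: plate controls were vehicle for no effect and reference inhibitor for full effect; nearly all actives have a fitted effect of over 55% in size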
[3] = biological target: Retinaldehyde dehydrogenase 3 (Homo sapiens) (UniProt P47895); experiment: qHTS for Inhibitors of the Aldehyde Dehydrogenase Family (ALDH1A3) Primary screen (AID 2061315);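 further: plate controls were DMSO vehicle for no effect and reference inhibitor for full effect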
[4] = BET inhibitor-based combinations targeting novel dependencies in MECOM-rearranged (r) AML: SET-2 cell line (AID 2202231); conditions: SET-2 AML cells viability, CellTiter-Glo luminescence, 48 h; viability: hits give low values, series mostly up to about 46 µM;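 further: plate controls were DMSO treated cells for no effect and wells without cells for full effect; nearly all actives have a fitted effect of over 35% in size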
Outline: (§1)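 500 cells/well; 11-pt dose curve; 48 h, standard incubator; CellTiter-Glo luminescence after 15 min RT; DMSO/empty-well normalization; AUC plus Z-AUC (mean-centered within each line).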

[5] = BET inhibitor-based combinations targeting novel dependencies in MECOM-rearranged (r) AML: HNT-34 cell line (AID 2202234); further: nearly all actives have a fitted effect of over 35% in size; further: potency means the concentration at half of the fitted maximal effect
Outline: (§2)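 Cells were plated at 500 per well and exposed to each drug across an 11-point dose range for 48 hr at standard incubator conditions. Viability was read by CellTiter-Glo luminescence, and activity was expressed as AUC and per-cell-line Z-transformed AUC.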

[6] = BET inhibitor-based combinations targeting novel dependencies in MECOM-rearranged (r) AML: UCSD-AML1 cell line (AID 2202235); further: nearly all actives have a fitted effect of over 40% in size; further: potency means the concentration at half of the fitted maximal effect
Outline: as §2

[7] = BET inhibitor-based combinations targeting novel dependencies in MECOM-rearranged (r) AML: AML-191 cell line (AID 2202236; further: nearly all actives have a fitted effect of over 35% in size; further: potency means the concentration at half of the fitted maximal effect)
Outline: as §1

[8] = BET inhibitor-based combinations targeting novel dependencies in MECOM-rearranged (r) AML: AML-194 cell line (AID 2202237; further: nearly all actives have a fitted effect of over 40% in size; further: potency means the concentration at half of the fitted maximal effect)
Outline: as §1

[9] = BET inhibitor-based combinations targeting novel dependencies in MECOM-rearranged (r) AML: MV-4-11 cell line (AID 2202233); further: nearly all actives have a fitted effect of over 45% in size; further: potency means the concentration at half of the fitted maximal effect
Outline: as §2

[10] = BET inhibitor-based combinations targeting novel dependencies in MECOM-rearranged (r) AML: OCI-AML3 cell line (AID 2202232); conditions: Potency: OCI-AML3 viability; further: nearly all actives have a fitted effect of over 35% in size; further: potency means the concentration at half of the fitted maximal effect
Outline: as §1

Cellular tumor antigen p53 (Homo sapiens), sequence (P04637 whole entry, looked up): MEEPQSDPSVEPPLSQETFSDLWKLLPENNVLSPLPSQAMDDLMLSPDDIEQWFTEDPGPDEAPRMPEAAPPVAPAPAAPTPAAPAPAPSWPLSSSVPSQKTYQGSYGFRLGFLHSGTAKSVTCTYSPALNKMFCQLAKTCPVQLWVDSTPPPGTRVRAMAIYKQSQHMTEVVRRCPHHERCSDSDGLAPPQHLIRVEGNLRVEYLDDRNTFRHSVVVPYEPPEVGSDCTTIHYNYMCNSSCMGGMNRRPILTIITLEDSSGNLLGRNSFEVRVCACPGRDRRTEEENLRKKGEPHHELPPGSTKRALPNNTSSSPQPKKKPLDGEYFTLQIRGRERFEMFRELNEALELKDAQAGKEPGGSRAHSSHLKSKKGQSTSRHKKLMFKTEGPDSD

Row | Compound | activation [1] | Potency [2] | Potency [3] | viability [4] | Potency [5] | Potency [6] | Potency [7] | Potency [8] | Potency [9] | Potency [10] | Potency [1]
1 | Nc1ncnc2c1C(=O)N(c1ccc(C3CCC(CC(=O)O)CC3)cc1)CCO2 (centres undefined) | 18.6% | inactive | inactive | 105% | inactive | inactive | inactive | inactive | – | – | –
2 | CCN(CCO)CCCOc1ccc2c(Nc3cc(CC(=O)Nc4cccc(F)c4)[nH]n3)ncnc2c1 | -6.72% and 29.5% | inactive | inactive | 100% | – | – | 0.0934 µM (active) | – | 0.0525 µM (active) | – | –
3 | CC(=O)O[C@]1(C(C)=O)CC[C@H]2[C@@H]3C[C@H](C)C4=CC(=O)CC[C@]4(C)[C@H]3CC[C@@]21C | -7.53% and -21% | inactive | inactive | – | 8.33 µM (active) | 10.5 µM (active) | 9.34 µM (active) | 9.34 µM (active) | 18.6 µM (active) | 14.8 µM (active) | –
4 | O=C1CCC[C@@H]2[C@H]3CCC[N+]4([O-])CCC[C@@H](CN12)[C@@H]34 (some centres undefined) | 7.08% and -17.9% | inactive | inactive | – | inactive | inactive | inactive | inactive | inactive | inactive | –
5 | COCCOc1ccc2c(c1)ncn2-c1ccc2cccc(N3CCC(N)CC3)c2n1 | – | inactive | inactive | – | 7.42 µM (active) | 5.25 µM (active) | 2.09 µM (active) | 2.35 µM (active) | 0.0186 µM (active) | 9.34 µM (active) | 16.9 µM (active)
6 | CS(=O)(=O)CCNCc1ccc(-c2ccc3ncnc(Nc4ccc(OCc5cccc(F)c5)c(Cl)c4)c3c2)o1 | – | inactive | inactive | – | 3.72 µM (active) | inactive | 26.3 µM (active) | – | 18.6 µM (active) | 23.5 µM (active) | 26.9 µM (active)
